Data published in PubChem BioAssay AID2762 (National Center for Advancing Translational Sciences (NCATS), 2010).
Results filed as inconclusive are left out. Values without a mark were called inactive. Calls of active or inactive are those of the source. The call rests on the fitted dose curve; in most records, active means well fitted inhibition curve with a large enough effect; inconclusive means small, poorly fitted or top-dose-only effect, or effect the other way; inactive means no such curve, though single readings can be large or run the other way.

The compounds below were run against Nuclear receptor ROR-gamma (Mus musculus) (UniProt P51450) (assay: Concentration response confirmation assay for inhibitors of ROR gamma transcriptional activity). Settings: Drosophila S2 Gal4-RORgamma UAS-luciferase, 20 h; series mostly up to 46.1 µM; activity change, negative = inhibition: at the top concentration.
Chain of Nuclear receptor ROR-gamma (Mus musculus) (P51450 whole entry, looked up, the tested form may be a part): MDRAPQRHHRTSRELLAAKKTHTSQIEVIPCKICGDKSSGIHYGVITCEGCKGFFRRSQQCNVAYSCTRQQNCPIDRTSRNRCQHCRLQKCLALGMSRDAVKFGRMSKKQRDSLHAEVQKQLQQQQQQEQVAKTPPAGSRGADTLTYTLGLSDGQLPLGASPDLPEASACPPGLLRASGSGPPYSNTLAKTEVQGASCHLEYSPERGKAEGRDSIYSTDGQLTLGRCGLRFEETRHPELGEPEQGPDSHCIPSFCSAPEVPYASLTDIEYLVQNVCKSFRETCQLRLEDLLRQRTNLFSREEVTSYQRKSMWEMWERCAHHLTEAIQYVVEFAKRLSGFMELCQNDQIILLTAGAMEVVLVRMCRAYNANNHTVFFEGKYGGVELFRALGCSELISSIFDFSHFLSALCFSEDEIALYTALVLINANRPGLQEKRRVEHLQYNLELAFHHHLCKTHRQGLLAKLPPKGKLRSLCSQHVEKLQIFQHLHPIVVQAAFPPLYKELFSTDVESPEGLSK
Procedure, shortened: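 Luminescence from a UAS-regulated Photinus luciferase reporter in stably transfected Drosophila Schneider cells is measured; decreased signal marks ROR gamma inhibition. Fusion expression is induced by 700 uM copper sulfate for 20 hr.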

SMILES | Potency | activity change, negative = inhibition
Cc1nn(-c2cc(C)c3ccccc3n2)c2c1C1C(C2)C1(C)C (centres undefined) | 6.28 µM (active) | 
Oc1ccc(COCc2ccccc2)c2cccnc12 | 1.58 µM (active) | 
O=C(CN1CCCCCC1)Nc1ccc(S(=O)(=O)N2CCOCC2)cc1 |  | 19.2%
O=C(CCCN1C(=O)/C(=C/c2ccccc2Cl)SC1=S)NNC(=O)c1ccc(Cl)cc1Cl | 1.58 µM (active) | 
CCOc1ccc(C(=O)Nc2nc3ccccc3[nH]2)cc1OCC | 11.2 µM (active) | 
COc1cc(C2c3cc4c(cc3C(OC3OC5COC(c6cccs6)OC5C(O)C3O)C3COC(=O)C23)OCO4)cc(OC)c1O (centres undefined) | 4.99 µM (active) | 
CC(C)(C)c1ccc(-c2noc(CCC(=O)Nc3cccnc3)n2)cc1 | 0.0996 µM (active) | 
CCOC(=O)C1CCN(c2ncnc3c2cnn3-c2ccc(OC)cc2)CC1 |  | 9.59%
CCN(CC)c1ccc2cc(-c3nc4ccccc4[nH]3)c(=O)oc2c1 | 3.97 µM (active) | 
O=S(=O)(NCc1ccccn1)C(F)(F)F | 7.05 µM (active) | 
S=c1[nH]c(-c2ccc(Br)cc2)cn1CCc1ccccc1 | 9.96 µM (active) | 
CCOc1ccc2nc(NC(=O)c3cnccn3)sc2c1 | 3.15 µM (active) | 
Cc1cc(C)nc(-n2nc(C)cc2NC(=O)c2ccc(F)cc2F)n1 | 0.996 µM (active) | 
Cc1ccc(OCCn2cc(C(=S)N3CCCC3)c3ccccc32)cc1C | 12.5 µM (active) | 
S=c1[nH]nc(-c2ccc(Br)cc2)n1-c1ccc2c(c1)OCCO2 | 1.58 µM (active) | 
CC(=O)c1cccc(N(CC(=O)Nc2ccccc2C(=O)N2CCCC2)S(C)(=O)=O)c1 |  | 0.355%
Cc1ccc(Oc2nc(-c3ccccn3)nc3ccccc23)cc1 | 0.396 µM (active) | 
S=c1nc(COc2ccccc2)[nH]c2ccccc12 | 6.28 µM (active) | 
CCOC(=O)c1sc(NC(=O)c2sc(C)nc2C)nc1C |  | 6.4%
